Measurements as given in PubChem BioAssay AID1159580 (chemical genetic matrix, 2015).
Several values for one entry are separate records, joined by “and”; a condition that tells them apart may be missing. Equal entries are not always repeated. Hit rate of the full screen: of about 5,500 compounds, about 2,000 (36%) were called active. Inconclusive results (about 18%) are left out. Rule as the data show it: active = normalized growth mostly below about 0.91 (no sharp cut-off); inconclusive = no clear call, values can overlap the other calls; inactive = mostly above about 0.92. This is one part of the list.

Experiment: chemical genetic growth profiling, strain panel (AID 1159580);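 also: tested at 20 µM; growth read once vehicle control cultures reached saturation at 30 °C; 1 = growth at the plate median or of vehicle wells; lower values mean less growth of the strain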
Conditions: growth OD

Measured: normalized growth

CC[C@H]1CN2CCC1C[C@@H]2[C@@H](O)c1ccnc2ccc(OC)cc12 (some centres not stated)
inactive: S. cerevisiae deletion strains, locus YAL013W, strain DEP1, active compounds read low 0.997 | S. cerevisiae deletion strains, locus YBR021W, strain FUR4, active compounds read low 0.996 | S. cerevisiae deletion strains, locus YBR229C, strain ROT2, active compounds read low 0.992 | S. cerevisiae deletion strains, locus YCL029C, strain bik1, active compounds read low 1.01 | S. cerevisiae deletion strains, locus YDL035C, strain GPR1, active compounds read low 0.995 | S. cerevisiae deletion strains, locus YDL074C, strain BRE1, active compounds read low 1.01 | S. cerevisiae deletion strains, locus YDL101C, strain DUN1, active compounds read low 0.995 | S. cerevisiae deletion strains, locus YDL134C, strain PPH21, active compounds read low 1.01 | S. cerevisiae deletion strains, locus YDL185W, strain tfp1, active compounds read low 1.01 | S. cerevisiae deletion strains, locus YDL192W, strain arf1, active compounds read low 1.01 | S. cerevisiae deletion strains, locus YDR101C, strain arx1, active compounds read low 1 | S. cerevisiae deletion strains, locus YDR150W, strain NUM1, active compounds read low 1.01 | S. cerevisiae deletion strains, locus YDR162C, strain NBP2, active compounds read low 1 | S. cerevisiae deletion strains, locus YDR318W, strain mcm21, active compounds read low 1.02 | S. cerevisiae deletion strains, locus YDR388W, active compounds read low 1.01 | S. cerevisiae deletion strains, locus YDR502C, strain sam2, active compounds read low 1.04 | S. cerevisiae deletion strains, locus YEL061C, strain CIN8, active compounds read low 1.01 | S. cerevisiae deletion strains, locus YER110C, active compounds read low 1.01 | S. cerevisiae deletion strains, locus YER155C, strain BEM2, active compounds read low 1.01 | S. cerevisiae deletion strains, locus YER167W, strain BCK2, active compounds read low 1 | S. cerevisiae deletion strains, locus YGL078C, strain dbp3, active compounds read low 1.01 | S. cerevisiae deletion strains, locus YGL086W, strain mad1, active compounds read low 1 | S. cerevisiae deletion strains, locus YGL248W, strain PDE1, active compounds read low 0.997 | S. cerevisiae deletion strains, locus YGR078C, strain PAC10, active compounds read low 1 | S. cerevisiae deletion strains, locus YGR135W, strain pre9, active compounds read low 1.01 | S. cerevisiae deletion strains, locus YGR229C, strain SMI1, active compounds read low 0.977 | S. cerevisiae deletion strains, locus YGR252W, strain gcn5, active compounds read low 0.994 | S. cerevisiae deletion strains, locus YHR030C, strain SLT2, active compounds read low 1.01 and 1.04 | S. cerevisiae deletion strains, locus YHR079C, strain IRE1 (second series), active compounds read low 1.01 | S. cerevisiae deletion strains, locus YHR079C, strain IRE1, active compounds read low 1.02 | S. cerevisiae deletion strains, locus YHR094C, strain hxt1, active compounds read low 1.01 | S. cerevisiae deletion strains, locus YHR129C, strain ARP1, active compounds read low 1.01 | S. cerevisiae deletion strains, locus YHR200W, strain rpn10, active compounds read low 1.02 | S. cerevisiae deletion strains, locus YIL066C, strain RNR3, active compounds read low 1 | S. cerevisiae deletion strains, locus YIL073C, strain SPO22, active compounds read low 1.03 | S. cerevisiae deletion strains, locus YIL125W, strain kgd1, active compounds read low 1 | S. cerevisiae deletion strains, locus YIR030C, strain dcg1, active compounds read low 1.01 | S. cerevisiae deletion strains, locus YJL095W, strain BCK1, active compounds read low 1.01 and 1.02 | S. cerevisiae deletion strains, locus YJL134W, strain LCB3, active compounds read low 0.997 | S. cerevisiae deletion strains, locus YJL168C, strain set2, active compounds read low 1.01 | S. cerevisiae deletion strains, locus YJL187C, strain SWE1 (second series), active compounds read low 0.999 | S. cerevisiae deletion strains, locus YJR043C, strain POL32, active compounds read low 1.01 | S. cerevisiae deletion strains, locus YJR066W, strain TOR1, active compounds read low 0.956 | S. cerevisiae deletion strains, locus YJR075W, strain HOC1, active compounds read low 1 | S. cerevisiae deletion strains, locus YKL009W, strain mrt4, active compounds read low 1.08 | S. cerevisiae deletion strains, locus YKL068W, active compounds read low 1.01 | S. cerevisiae deletion strains, locus YKL085W, strain MDH1 (second series), active compounds read low 1.03 | S. cerevisiae deletion strains, locus YKL085W, strain MDH1, active compounds read low 1.03 | S. cerevisiae deletion strains, locus YKL190W, strain CNB1, active compounds read low 1.01 | S. cerevisiae deletion strains, locus YKR001C, strain vps1, active compounds read low 1.02 | S. cerevisiae deletion strains, locus YLR039C, strain RIC1, active compounds read low 1.01 | S. cerevisiae deletion strains, locus YLR058C, strain SHM2, active compounds read low 1 | S. cerevisiae deletion strains, locus YLR102C, strain apc9, active compounds read low 1.01 | S. cerevisiae deletion strains, locus YLR113W, strain HOG1, active compounds read low 1.02 | S. cerevisiae deletion strains, locus YLR262C, strain YPT6, active compounds read low 0.988 | S. cerevisiae deletion strains, locus YLR268W, strain sec22, active compounds read low 1.02 | S. cerevisiae deletion strains, locus YLR330W, strain CHS5, active compounds read low 1 | S. cerevisiae deletion strains, locus YLR342W, strain FKS1 (second series), active compounds read low 0.983 | S. cerevisiae deletion strains, locus YLR371W, strain rom2, active compounds read low 1.01 | S. cerevisiae deletion strains, locus YLR418C, strain cdc73, active compounds read low 1.01 | S. cerevisiae deletion strains, locus YML016C, strain PPZ1, active compounds read low 1 | S. cerevisiae deletion strains, locus YML032C, strain rad52, active compounds read low 1.01 | S. cerevisiae deletion strains, locus YML124C, strain tub3, active compounds read low 1.01 | S. cerevisiae deletion strains, locus YMR078C, strain ctf18, active compounds read low 1.03 | S. cerevisiae deletion strains, locus YMR223W, strain ubp8, active compounds read low 0.996 | S. cerevisiae deletion strains, locus YMR263W, strain SAP30, active compounds read low 1.02 | S. cerevisiae deletion strains, locus YMR307W, strain GAS1, active compounds read low 0.95 | S. cerevisiae deletion strains, locus YNL067W, strain RPL9B, active compounds read low 1.01 | S. cerevisiae deletion strains, locus YNL128W, strain TEP1, active compounds read low 1.01 | S. cerevisiae deletion strains, locus YNL153C, strain GIM3, active compounds read low 1 | S. cerevisiae deletion strains, locus YNL183C, strain NPR1, active compounds read low 0.942 | S. cerevisiae deletion strains, locus YNL233W, strain BNI4, active compounds read low 1 | S. cerevisiae deletion strains, locus YNL250W, strain rad50, active compounds read low 1.01 | S. cerevisiae deletion strains, locus YNL271C, strain bni1, active compounds read low 1.01 | S. cerevisiae deletion strains, locus YNL298W, strain CLA4, active compounds read low 1.01 | S. cerevisiae deletion strains, locus YNL307C, strain MCK1, active compounds read low 1.01 | S. cerevisiae deletion strains, locus YNL322C, strain KRE1, active compounds read low 1 | S. cerevisiae deletion strains, locus YNR052C, strain pop2, active compounds read low 1.02 | S. cerevisiae deletion strains, locus YOL006C, strain TOP1, active compounds read low 1.02 | S. cerevisiae deletion strains, locus YOL012C, strain htz1 0.815 | S. cerevisiae deletion strains, locus YOL147C, strain pex11, active compounds read low 1.01 | S. cerevisiae deletion strains, locus YOR061W, strain CKA2, active compounds read low 1.01 | S. cerevisiae deletion strains, locus YOR069W, strain VPS5, active compounds read low 0.998 | S. cerevisiae deletion strains, locus YOR136W, strain idh2, active compounds read low 1.02 | S. cerevisiae deletion strains, locus YOR144C, strain elg1, active compounds read low 1.01 | S. cerevisiae deletion strains, locus YOR184W, strain ser1, active compounds read low 1.01 | S. cerevisiae deletion strains, locus YOR231W, strain MKK1, active compounds read low 1.03 | S. cerevisiae deletion strains, locus YOR316C, strain cot1, active compounds read low 1.01 | S. cerevisiae deletion strains, locus YPL055C, strain LGE1, active compounds read low 0.993 | S. cerevisiae deletion strains, locus YPL241C, strain CIN2, active compounds read low 0.997 | S. cerevisiae deletion strains, locus YPL256C, strain CLN2, active compounds read low 1.02 | S. cerevisiae deletion strains, locus YPR119W, strain clb2, active compounds read low 1.01 | S. cerevisiae deletion strains, locus YPR141C, strain kar3, active compounds read low 1.01 | S. cerevisiae deletion strains, locus YPR163C, strain tif3, active compounds read low 1.02 | S. cerevisiae deletion strains, locus YPR167C, strain met16, active compounds read low 1.01 | S. cerevisiae deletion strains, strain wtn01, active compounds read low 1.03 | S. cerevisiae strains, strain wild type, active compounds read low 0.999
